# Where “and” joins values, the source holds several entries; their conditions need not be identical. Equal entries are not always repeated. Calls of active or inactive are those of the source.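 Rule for the calls: active = compounds whose cell count with miR-34 switched on is under 0.7 times the count with it off; inactive = the rest.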
# Assay: sensitizers of A549 cells to miR-34 induction, primary screen, imaging, A549 dox-inducible miR-34, nuclei and caspase counts (AID 1347080); note: test concentration not given here
# Details: A549 miR-34 inducible, Hoechst nuclei count, 48 h; stronger effect = lower value; cell number ratio, induced over uninduced
row,SMILES,fold change
1,COC(=O)[C@H](c1ccccc1Cl)N1CCc2sccc2C1,0.979 (inactive) and 0.893 (inactive) and 0.849 (inactive)
2,O=[N+]([O-])c1cccc2cn[nH]c12,1.03 (inactive) and 0.867 (inactive) and 0.91 (inactive)
3,Cc1occc(=O)c1O,1.32 (inactive)
4,COc1ccc(-c2cc(=O)c3c(OC)c(OC)c(OC)c(OC)c3o2)cc1OC,0.981 (inactive) and 0.97 (inactive)
5,C[N+]1(C)CCCC(OC(=O)C(O)(c2ccccc2)c2ccccc2)C1 (stereo not drawn),0.951 (inactive) and 0.851 (inactive) and 0.901 (inactive)
6,COc1ccc(C[C@H](N)C(=O)N[C@H]2[C@@H](O)[C@H](n3cnc4c(N(C)C)ncnc43)O[C@@H]2CO)cc1,1.03 (inactive) and 1.04 (inactive)
7,CC[C@H]1OC(=O)[C@H](C)[C@@H](O[C@H]2C[C@@](C)(OC)[C@@H](O)[C@H](C)O2)[C@H](C)[C@@H](O[C@@H]2O[C@H](C)C[C@H](N(C)C)[C@H]2O)[C@](C)(OC)C[C@@H](C)C(=O)[C@H](C)[C@@H](O)[C@]1(C)O,0.89 (inactive) and 0.856 (inactive)
8,C[C@H]1COc2c(N3CCN(C)CC3)c(F)cc3c(=O)c(C(=O)O)cn1c23,0.893 (inactive) and 0.857 (inactive)
9,O=c1ccc2ccc(O)c(O)c2o1,0.898 (inactive) and 0.94 (inactive)
10,Cc1cccc(C)c1NC(=O)C1CCCCN1C (stereo not drawn),0.977 (inactive) and 0.928 (inactive) and 0.875 (inactive)
11,CCCCC(=O)N(Cc1ccc(-c2ccccc2-c2nn[nH]n2)cc1)[C@H](C(=O)O)C(C)C,0.954 (inactive) and 0.853 (inactive)
12,Nc1ncnc2c1ncn2[C@@H]1O[C@H](CO)[C@@H](O)[C@@H]1O,0.95 (inactive) and 0.835 (inactive) and 0.86 (inactive)

# Same assay, conditions: A549 miR-34 inducible, Hoechst nuclei count, 48 h; measured here: relative caspase fold change +Dox/-Dox
row,SMILES,fold change
1,COC(=O)[C@H](c1ccccc1Cl)N1CCc2sccc2C1,1.69 and 3.06 and 2.09
2,O=[N+]([O-])c1cccc2cn[nH]c12,0.865 and 1.54 and 0.678
3,Cc1occc(=O)c1O,0.534
4,COc1ccc(-c2cc(=O)c3c(OC)c(OC)c(OC)c(OC)c3o2)cc1OC,1.14 and 0.279
5,C[N+]1(C)CCCC(OC(=O)C(O)(c2ccccc2)c2ccccc2)C1 (stereo not drawn),0.965 and 1.32 and 4.07
6,COc1ccc(C[C@H](N)C(=O)N[C@H]2[C@@H](O)[C@H](n3cnc4c(N(C)C)ncnc43)O[C@@H]2CO)cc1,1.77 and 0.862
7,CC[C@H]1OC(=O)[C@H](C)[C@@H](O[C@H]2C[C@@](C)(OC)[C@@H](O)[C@H](C)O2)[C@H](C)[C@@H](O[C@@H]2O[C@H](C)C[C@H](N(C)C)[C@H]2O)[C@](C)(OC)C[C@@H](C)C(=O)[C@H](C)[C@@H](O)[C@]1(C)O,4.5 and 0.962
8,C[C@H]1COc2c(N3CCN(C)CC3)c(F)cc3c(=O)c(C(=O)O)cn1c23,6.58 and 0.734
9,O=c1ccc2ccc(O)c(O)c2o1,1.4 and 0.597
10,Cc1cccc(C)c1NC(=O)C1CCCCN1C (stereo not drawn),1.53 and 0.775 and 2.13
11,CCCCC(=O)N(Cc1ccc(-c2ccccc2-c2nn[nH]n2)cc1)[C@H](C(=O)O)C(C)C,0.477 and 2.43
12,Nc1ncnc2c1ncn2[C@@H]1O[C@H](CO)[C@@H](O)[C@@H]1O,2.09 and 4.39 and 1.09

# Same assay, conditions: A549 miR-34 inducible, Hoechst nuclei count, 48 h; measured here: total cells with miR-34 induction; stronger effect = lower value
row,SMILES,cell count
1,COC(=O)[C@H](c1ccccc1Cl)N1CCc2sccc2C1,9850 and 11200 and 8380
2,O=[N+]([O-])c1cccc2cn[nH]c12,10200 and 8750 and 8260
3,Cc1occc(=O)c1O,9050
4,COc1ccc(-c2cc(=O)c3c(OC)c(OC)c(OC)c(OC)c3o2)cc1OC,9210 and 7680
5,C[N+]1(C)CCCC(OC(=O)C(O)(c2ccccc2)c2ccccc2)C1 (stereo not drawn),10300 and 8730 and 11200
6,COc1ccc(C[C@H](N)C(=O)N[C@H]2[C@@H](O)[C@H](n3cnc4c(N(C)C)ncnc43)O[C@@H]2CO)cc1,1000 and 950
7,CC[C@H]1OC(=O)[C@H](C)[C@@H](O[C@H]2C[C@@](C)(OC)[C@@H](O)[C@H](C)O2)[C@H](C)[C@@H](O[C@@H]2O[C@H](C)C[C@H](N(C)C)[C@H]2O)[C@](C)(OC)C[C@@H](C)C(=O)[C@H](C)[C@@H](O)[C@]1(C)O,11300 and 8870
8,C[C@H]1COc2c(N3CCN(C)CC3)c(F)cc3c(=O)c(C(=O)O)cn1c23,11000 and 8630
9,O=c1ccc2ccc(O)c(O)c2o1,7930 and 10100
10,Cc1cccc(C)c1NC(=O)C1CCCCN1C (stereo not drawn),8050 and 8030 and 11600
11,CCCCC(=O)N(Cc1ccc(-c2ccccc2-c2nn[nH]n2)cc1)[C@H](C(=O)O)C(C)C,8040 and 10600
12,Nc1ncnc2c1ncn2[C@@H]1O[C@H](CO)[C@@H](O)[C@@H]1O,9780 and 10000 and 8360

# Same assay, conditions: A549 miR-34 inducible, Hoechst nuclei count, 48 h; measured here: total cells without miR-34 induction
row,SMILES,cell count
1,COC(=O)[C@H](c1ccccc1Cl)N1CCc2sccc2C1,10100 and 12600 and 9870
2,O=[N+]([O-])c1cccc2cn[nH]c12,9850 and 10100 and 9080
3,Cc1occc(=O)c1O,6830
4,COc1ccc(-c2cc(=O)c3c(OC)c(OC)c(OC)c(OC)c3o2)cc1OC,9390 and 7920
5,C[N+]1(C)CCCC(OC(=O)C(O)(c2ccccc2)c2ccccc2)C1 (stereo not drawn),10800 and 10200 and 12500
6,COc1ccc(C[C@H](N)C(=O)N[C@H]2[C@@H](O)[C@H](n3cnc4c(N(C)C)ncnc43)O[C@@H]2CO)cc1,976 and 910
7,CC[C@H]1OC(=O)[C@H](C)[C@@H](O[C@H]2C[C@@](C)(OC)[C@@H](O)[C@H](C)O2)[C@H](C)[C@@H](O[C@@H]2O[C@H](C)C[C@H](N(C)C)[C@H]2O)[C@](C)(OC)C[C@@H](C)C(=O)[C@H](C)[C@@H](O)[C@]1(C)O,12700 and 10400
8,C[C@H]1COc2c(N3CCN(C)CC3)c(F)cc3c(=O)c(C(=O)O)cn1c23,12300 and 10100
9,O=c1ccc2ccc(O)c(O)c2o1,8840 and 10800
10,Cc1cccc(C)c1NC(=O)C1CCCCN1C (stereo not drawn),8240 and 8660 and 13200
11,CCCCC(=O)N(Cc1ccc(-c2ccccc2-c2nn[nH]n2)cc1)[C@H](C(=O)O)C(C)C,8430 and 12500
12,Nc1ncnc2c1ncn2[C@@H]1O[C@H](CO)[C@@H](O)[C@@H]1O,10300 and 12000 and 9720
